Reference: article PMC12280212

Molecular target: PPIA (UniProt P62937)
Experiment: cross-linking mass spectrometry
Settings: DSSO, in cells

Chain of PPIA (P62937 whole entry): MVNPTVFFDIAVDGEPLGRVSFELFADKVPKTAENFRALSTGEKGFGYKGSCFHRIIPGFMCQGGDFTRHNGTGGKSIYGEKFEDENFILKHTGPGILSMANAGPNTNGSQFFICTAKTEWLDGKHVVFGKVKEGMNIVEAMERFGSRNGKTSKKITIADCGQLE
Chain of ENO1, P06733 (P06733 whole entry): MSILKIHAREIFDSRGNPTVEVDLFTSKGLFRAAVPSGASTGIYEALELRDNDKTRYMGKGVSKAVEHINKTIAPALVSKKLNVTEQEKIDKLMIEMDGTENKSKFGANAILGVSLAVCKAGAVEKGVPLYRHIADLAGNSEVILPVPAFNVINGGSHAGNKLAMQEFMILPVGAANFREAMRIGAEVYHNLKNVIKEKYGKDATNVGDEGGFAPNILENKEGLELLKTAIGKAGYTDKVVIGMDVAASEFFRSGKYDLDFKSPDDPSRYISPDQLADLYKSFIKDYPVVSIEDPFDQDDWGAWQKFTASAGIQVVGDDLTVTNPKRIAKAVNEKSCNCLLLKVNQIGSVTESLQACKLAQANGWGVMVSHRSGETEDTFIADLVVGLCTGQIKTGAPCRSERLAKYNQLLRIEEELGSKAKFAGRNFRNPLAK
Chain of GAPDH, P04406 (P04406 whole entry): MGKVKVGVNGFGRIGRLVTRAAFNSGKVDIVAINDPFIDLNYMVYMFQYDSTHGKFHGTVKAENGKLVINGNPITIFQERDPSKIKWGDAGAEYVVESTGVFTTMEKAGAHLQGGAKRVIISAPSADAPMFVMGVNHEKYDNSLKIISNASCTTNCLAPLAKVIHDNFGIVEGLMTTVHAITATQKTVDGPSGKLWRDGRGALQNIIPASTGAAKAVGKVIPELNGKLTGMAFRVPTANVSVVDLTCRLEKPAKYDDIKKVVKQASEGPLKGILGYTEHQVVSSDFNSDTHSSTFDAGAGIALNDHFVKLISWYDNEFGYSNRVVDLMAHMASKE
Chain of YWHAB, P31946 (P31946 whole entry): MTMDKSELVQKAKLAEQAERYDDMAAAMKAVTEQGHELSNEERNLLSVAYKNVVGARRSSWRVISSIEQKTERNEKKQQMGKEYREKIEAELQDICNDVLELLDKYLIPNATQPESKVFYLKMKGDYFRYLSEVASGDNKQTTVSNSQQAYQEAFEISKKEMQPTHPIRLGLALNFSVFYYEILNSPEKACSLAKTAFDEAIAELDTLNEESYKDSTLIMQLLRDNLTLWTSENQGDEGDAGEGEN
Chain of YWHAQ, P27348 (P27348 whole entry): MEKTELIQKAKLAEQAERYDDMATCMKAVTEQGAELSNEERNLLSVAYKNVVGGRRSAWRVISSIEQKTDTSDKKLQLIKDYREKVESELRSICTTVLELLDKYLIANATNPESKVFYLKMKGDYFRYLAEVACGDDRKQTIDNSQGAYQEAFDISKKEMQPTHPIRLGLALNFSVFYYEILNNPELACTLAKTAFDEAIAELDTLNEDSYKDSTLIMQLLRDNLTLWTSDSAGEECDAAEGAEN

| Substance | cross-linked residues |
| --- | --- |
| VIM, P08670 | K445 - K76 |
| GAPDH, P04406 | K251 - K76 |
| ENO1, P06733 | K256 - K82 |

Molecular target: RRBP1 (UniProt Q9P2E9)
Experiment: cross-linking mass spectrometry
Settings: DSSO, in cells

| Substance | cross-linked residues |
| --- | --- |
| RPL10A, P62906 | K130 - K261 |
| SEC61B, P60468 | K20 - K261 |
| RPL31, P62899 | K91 - K261 |
| RPL11, P62913 | K67 - K270 |
| LRRC59, Q96AG4 | K180 - K261 |

Molecular target: YWHAZ (UniProt P63104)
Experiment: cross-linking mass spectrometry
Settings: DSSO, in cells

| Substance | cross-linked residues |
| --- | --- |
| S100A6, P06703 | K26 - K157 |
| YWHAQ, P27348 | K9 - K85 |
| YWHAB, P31946 | K11 - K85 |
